# Laboratory results from PubChem BioAssay (NCATS).
# Where “and” joins values, the source holds several entries; their conditions need not be identical. Equal entries are not always repeated. Records with an inconclusive call do not appear. Entries that show only a call come without a potency. Calls of active or inactive are those of the source. Unless noted, the call rests on the fitted dose curve; in most records, active means well fitted curve in the direction sought with a large enough effect; inconclusive means small, poorly fitted or top-dose-only effect, or another doubt; inactive means no such curve, though single readings can be large; an effect the other way counts as inactive or inconclusive.
# Legend:
# [1] = qHTS Assay for Lipid Storage Modulators (AID 1519; calls by dose curve); conditions: Drosophila S3 cells, BODIPY lipid droplet/cell ratio, laser cytometry, cells loaded with oleic acid
# Method in brief: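 Cells seeded at 5,000 per well were treated with compounds over a concentration series and loaded with oleic acid (400 uM, as added). Lipid droplet fluorescence (488 nm excitation, 500-530 nm channel) was read by laser-scanning cytometry and normalized to 20 uM Triacsin C.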
# [2] = target: DNA repair nuclease/redox regulator APEX1 (Homo sapiens) (UniProt P27695); assay: qHTS Validation Assay for Inhibitors of the Human Apurinic/apyrimidinic Endonuclease 1 (APE1) (AID 1705;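 further: TAMRA fluorescence gain over two minutes as APE1 cuts a quenched THF abasic duplex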); conditions: purified APE1 endonuclease activity, fluorescence, titration; series mostly up to 57.1 µM
# Sequence of DNA repair nuclease/redox regulator APEX1 (Homo sapiens) (P27695 whole entry, looked up): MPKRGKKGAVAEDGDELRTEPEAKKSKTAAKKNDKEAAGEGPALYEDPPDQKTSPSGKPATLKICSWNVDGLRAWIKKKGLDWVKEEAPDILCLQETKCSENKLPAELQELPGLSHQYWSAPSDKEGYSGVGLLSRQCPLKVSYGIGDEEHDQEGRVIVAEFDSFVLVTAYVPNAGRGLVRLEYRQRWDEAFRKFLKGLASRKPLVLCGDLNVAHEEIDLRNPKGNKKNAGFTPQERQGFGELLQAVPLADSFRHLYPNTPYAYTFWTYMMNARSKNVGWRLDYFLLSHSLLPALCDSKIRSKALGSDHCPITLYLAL
# Method in brief: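 Endonuclease activity of human APE1 is followed as dequenching when the enzyme incises a tetrahydrofuran abasic site in a short duplex labelled 5'-TAMRA/3'-BHQ-2 (50 nM final), after 15 min enzyme–compound preincubation at room temperature.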
# [3] = Counterscreen for APE1 Inhibitors: Fluorescent Dye Displacement Validation Assay (AID 1707); conditions: fluorescent dye displacement from DNA; series mostly up to 57.1 µM
# Method in brief: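 Endpoint fluorescence read at 480 nm excitation / 540 nm emission; DNA-binding compounds lower signal by displacing 250 nM Thiazole Orange from 50 nM dsDNA containing a tetrahydrofuran abasic site, Tris-HCl pH7.5 buffer with NaCl and MgCl2.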
# [4] = target: Endonuclease 4 (Escherichia coli (strain K12)) (UniProt P0A6C1); assay: Counterscreen for APE1 Inhibitors: qHTS Validation Assay for Inhibitors of Endonuclease IV (AID 1708); conditions: E. coli endonuclease IV, DNA cleavage fluorescence; series mostly up to 57.1 µM
# Method in brief: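 Incision of a double-stranded 50 nM TAMRA/BHQ-2 abasic substrate was followed kinetically (525/598 nm, reads every 60 s) after 15 min enzyme–compound preincubation with 2 nM EndoIV in pH 7.5 Tris buffer with MgCl2, DTT and Tween-20; concentration-response format.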
# [5] = qHTS for differential inhibitors of proliferation of Plasmodium falciparum line 7G8 (AID 1815); conditions: Plasmodium falciparum 7G8 proliferation inhibition; series mostly up to 28.7 µM;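 further: parasite growth measured after three days of incubation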
# [6] = qHTS for differential inhibitors of proliferation of Plasmodium falciparum line GB4 (AID 1816); conditions: Potency: Plasmodium falciparum GB4 proliferation inhibition; series mostly up to 28.7 µM;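 further: parasite growth measured after 72 h incubation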
# [7] = qHTS for differential inhibitors of proliferation of Plasmodium falciparum line 3D7 (AID 1876);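 further: parasite growth measured after three days of culture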; conditions: P. falciparum 3D7 proliferation inhibition; series mostly up to 28.7 µM
# [8] = qHTS for differential inhibitors of proliferation of Plasmodium falciparum line D10 (AID 1877); conditions: series mostly up to 28.7 µM;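 further: parasites grown with compound for 72 h before DNA staining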
# [9] = qHTS for differential inhibitors of proliferation of Plasmodium falciparum line Dd2 (AID 1882); conditions: Potency: Plasmodium falciparum Dd2 proliferation inhibition; series mostly up to 28.7 µM; further: nearly all actives have a fitted effect of over 65% in size
# Method in brief: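 SYBR Green DNA fluorescence (ex 485, em 535 nm) after overnight lysis quantifies parasite growth; compound exposure lasted 72 h at 37 C on infected red cells at 2.5% hematocrit, 0.3% parasitemia (final). Artemisinin 0.29 uM and vehicle wells define normalization.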
# [10] = qHTS for differential inhibitors of proliferation of Plasmodium falciparum line HB3 (AID 1886); conditions: Potency: Plasmodium falciparum HB3 proliferation inhibition; series mostly up to 28.7 µM;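 further: parasites grown with compound for 72 h before SYBR Green readout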
# [11] = qHTS Assay for Modulators of Human Peripheral Myelin Protein 22 (PMP22) Expression/Activity (AID 1967; active means well fitted curve in the direction sought with a large enough effect in the signal ratio; the % refers to the signal ratio); conditions: Cell-based PMP22 reporter, dual-color luciferase ratio, 0% = compound-free control cells, mouse Pmp22 promoter in mouse Schwann cells; series mostly up to 115 µM
# Method in brief: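 Quantitative HTS in a mouse Schwann cell line expressing dual click beetle luciferases: Pmp22 promoter (green) and control EF-alpha promoter (red). After 24h treatment, corrected green/red signal ratio gave %Activity relative to untreated cells.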
# [12] = target: Ferritin light chain (Equus caballus) (UniProt P02791); assay: qHTS Validation Assay for Identification of Novel General Anesthetics (AID 2323); conditions: horse apoferritin, anesthetic-site fluorescent probe displacement; series mostly up to 76.9 µM
# Sequence of Ferritin light chain (Equus caballus) (P02791 2-175 limits assumed): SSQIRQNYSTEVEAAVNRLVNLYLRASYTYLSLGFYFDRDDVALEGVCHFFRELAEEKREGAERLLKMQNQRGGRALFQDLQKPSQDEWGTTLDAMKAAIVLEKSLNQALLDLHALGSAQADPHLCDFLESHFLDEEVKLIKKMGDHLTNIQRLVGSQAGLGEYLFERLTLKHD
# Method in brief: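 Apoferritin from horse spleen (10 uM) was mixed with 1-aminoanthracene at 50% saturation in PBS, then compounds were added. After 10 min at room temperature, fluorescence was read (ex 380 nm, em 535 nm) and normalized to free-probe and complex controls.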
# [13] = target: ATP-dependent DNA helicase Q1 (Homo sapiens) (UniProt P46063); assay: qHTS Validation Assay for Inhibitors of RecQ-Like Dna Helicase 1 (RECQ1) (AID 2353); conditions: recombinant RECQ1 helicase DNA unwinding assay; series mostly up to 25.6 µM
# Sequence of ATP-dependent DNA helicase Q1 (Homo sapiens) (P46063 whole entry, looked up): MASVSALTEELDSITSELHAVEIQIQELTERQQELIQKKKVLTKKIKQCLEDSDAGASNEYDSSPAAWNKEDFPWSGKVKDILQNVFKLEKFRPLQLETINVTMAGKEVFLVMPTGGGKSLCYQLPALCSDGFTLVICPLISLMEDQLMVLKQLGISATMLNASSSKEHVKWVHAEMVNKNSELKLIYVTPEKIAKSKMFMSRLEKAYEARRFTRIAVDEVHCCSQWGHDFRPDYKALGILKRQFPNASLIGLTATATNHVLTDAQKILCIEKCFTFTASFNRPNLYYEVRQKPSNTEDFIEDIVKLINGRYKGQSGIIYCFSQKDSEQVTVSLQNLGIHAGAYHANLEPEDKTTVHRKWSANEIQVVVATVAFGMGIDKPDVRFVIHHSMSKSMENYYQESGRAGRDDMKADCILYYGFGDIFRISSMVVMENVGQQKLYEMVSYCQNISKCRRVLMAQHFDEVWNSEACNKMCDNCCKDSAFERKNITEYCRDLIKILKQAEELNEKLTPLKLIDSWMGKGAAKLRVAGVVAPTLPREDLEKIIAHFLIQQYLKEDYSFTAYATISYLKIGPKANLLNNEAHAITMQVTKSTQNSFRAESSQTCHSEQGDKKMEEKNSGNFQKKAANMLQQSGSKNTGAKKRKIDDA
# Method in brief: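 RECQ1T1 50 nM; forked duplex (20 bp + 30-nt ss tails) 200 nM, ATP 2 mM final; pH 8.0, 2 mM MgCl2, 2.5 ug/ml poly(dI-dC); 15 min compound preincubation; discontinuous kinetic read over 2 h at RT.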
# [14] = target: RecQ-like DNA helicase BLM (Homo sapiens) (UniProt P54132); assay: qHTS Validation Assay for Inhibitors of Bloom's syndrome helicase (BLM) (AID 2364); conditions: BLM helicase DNA unwinding, fluorescence, in vitro; series mostly up to 57.1 µM
# Sequence of RecQ-like DNA helicase BLM (Homo sapiens) (P54132 whole entry, looked up): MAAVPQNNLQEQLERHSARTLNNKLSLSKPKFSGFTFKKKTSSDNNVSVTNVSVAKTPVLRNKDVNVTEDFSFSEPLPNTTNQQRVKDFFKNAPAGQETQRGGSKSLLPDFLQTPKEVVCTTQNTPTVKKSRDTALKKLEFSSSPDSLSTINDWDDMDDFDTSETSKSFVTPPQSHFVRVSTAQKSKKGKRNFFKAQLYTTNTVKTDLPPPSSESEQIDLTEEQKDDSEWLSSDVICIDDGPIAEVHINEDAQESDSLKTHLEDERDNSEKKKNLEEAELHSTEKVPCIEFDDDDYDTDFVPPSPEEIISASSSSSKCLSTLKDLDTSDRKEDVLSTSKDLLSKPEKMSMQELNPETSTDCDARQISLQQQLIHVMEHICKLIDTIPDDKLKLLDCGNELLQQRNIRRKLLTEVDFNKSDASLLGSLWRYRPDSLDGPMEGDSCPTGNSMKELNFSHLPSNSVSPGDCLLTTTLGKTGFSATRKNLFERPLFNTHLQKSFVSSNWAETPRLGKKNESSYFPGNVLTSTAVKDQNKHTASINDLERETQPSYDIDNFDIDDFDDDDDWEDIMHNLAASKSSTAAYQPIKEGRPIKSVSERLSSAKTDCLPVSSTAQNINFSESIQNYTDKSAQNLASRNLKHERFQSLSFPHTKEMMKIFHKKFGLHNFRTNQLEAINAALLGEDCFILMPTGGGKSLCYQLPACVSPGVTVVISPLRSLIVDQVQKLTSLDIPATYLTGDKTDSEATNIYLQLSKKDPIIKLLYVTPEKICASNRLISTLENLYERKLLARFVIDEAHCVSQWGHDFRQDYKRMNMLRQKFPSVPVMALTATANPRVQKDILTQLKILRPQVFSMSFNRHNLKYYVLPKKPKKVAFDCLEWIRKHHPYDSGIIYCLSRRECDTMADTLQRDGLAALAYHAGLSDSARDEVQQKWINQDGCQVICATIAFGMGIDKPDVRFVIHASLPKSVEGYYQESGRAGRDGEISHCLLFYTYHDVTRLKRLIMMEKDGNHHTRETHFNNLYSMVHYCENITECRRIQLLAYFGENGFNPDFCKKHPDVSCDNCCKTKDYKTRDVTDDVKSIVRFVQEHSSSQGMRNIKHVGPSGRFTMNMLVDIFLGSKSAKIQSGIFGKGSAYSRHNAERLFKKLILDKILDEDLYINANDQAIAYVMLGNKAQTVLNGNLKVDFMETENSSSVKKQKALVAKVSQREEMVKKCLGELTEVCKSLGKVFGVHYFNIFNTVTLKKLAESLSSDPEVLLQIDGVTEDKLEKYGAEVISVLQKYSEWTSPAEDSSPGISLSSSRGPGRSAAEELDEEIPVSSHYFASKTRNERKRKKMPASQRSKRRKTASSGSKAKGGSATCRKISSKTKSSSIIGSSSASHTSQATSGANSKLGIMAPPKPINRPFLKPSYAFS
# Method in brief: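 Forked 20-bp duplex substrate (200 nM, TAMRA/BHQ-2) plus 2 mM ATP added after 15 min compound preincubation with 50 nM enzyme, pH 8.0, poly(dI-dC) 2.5 ug/ml. Strand separation followed by fluorescence (525/598 nm) over 2 h, normalized to enzyme-free and DMSO controls.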
# [15] = Cytometric Cell-Based qHTS for Inhibitors of the mTORC1 Signaling Pathway in MEF (Tsc2-/-, p53-/-) Cells (AID 2660); conditions: mTORC1 pathway cytometry; series mostly up to 38.3 µM;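 further: Tsc2 and p53 null MEFs carrying empty vector with compound for 24 h; percent of cells above a phospho-rpS6 to PI ratio cutoff in each well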
# Method in brief: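 Cells are plated, treated with compound for 24 hrs at 37 degree Celsius, then fixed, blocked and immunostained for phospho-rpS6 Ser235/236. Propidium iodide counterstain follows. Per-well % positive cells is derived from the PI-normalized phospho-S6 signal.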
# [16] = High Content Imaging Cell-Based qHTS for Inhibitors of the mTORC1 Signaling Pathway in MEF (Tsc2-/-, p53-/-) Cells (AID 2666); conditions: series mostly up to 38.3 µM;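 further: percent of cells scored positive for phospho-rpS6 Ser235/236 immunostaining by imaging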
# Method in brief: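 Tsc2-/-, p53-/- MEFs (empty-vector stable) grown in DMEM + 10% FBS were exposed to compounds for 24 hrs at 37 degree Celsius, fixed, and stained with Alexa-488 anti-phospho-rpS6 Ser235/236 plus Hoechst. Imaging gave the percentage of positive cells per well.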
# [17] = High Content Imaging Cell-Based qHTS for Inhibitors of the mTORC1 Signaling Pathway in MEF Cells (AID 2667); conditions: series mostly up to 38.3 µM;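 further: Tsc2-/- p53-/- MEFs stably re-expressing wild-type Tsc2 exposed 24 h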
# Method in brief: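 Tsc2-/-, p53-/- MEFs stably re-expressing WT Tsc2, grown in DMEM + 10% FBS, were treated with compounds for 24 hrs at 37 degree Celsius, fixed, and stained with Alexa-488 phospho-rpS6 Ser235/236 antibody plus Hoechst; results given as % positive cells.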
# [18] = qHTS for differential inhibitors of proliferation of Plasmodium falciparum line W2 (AID 1883); conditions: Potency: Plasmodium falciparum W2 proliferation inhibition; series mostly up to 28.7 µM;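 further: parasites grown with compound for 72 h before lysis and staining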
# [19] = measured here: cell count channel max response
# [20] = measured here: lipid channel max response
smiles,measurement,setting,value
CCCc1cc(=O)[nH]c(=S)[nH]1,"activity change, negative = inhibition",[1]; at 25.7 µM (top of the series),0.162% (inactive)
same,"activity change, negative = inhibition",[1]; at 57.5 µM (top of the series),8.07% (inactive)
same,max response,[1]; [19],4.47% and 16.1%
same,max response,[1]; [20],5.94% and 25.3%
Nc1nc(Cl)nc2c1ncn2[C@H]1C[C@H](O)[C@@H](CO)O1,"activity change, negative = inhibition",[1]; at 57.5 µM (top of the series),-3.99% (inactive)
same,max response,[1]; [19],-0.0923%
same,max response,[1]; [20],-3.39%
CC(=O)Nc1ccc(O)cc1,"activity change, negative = inhibition",[1]; at 25.7 µM (top of the series),-2.03% (inactive)
same,"activity change, negative = inhibition",[1]; at 57.5 µM (top of the series),-1.72% (inactive) and 6.64% (inactive)
same,max response,[1]; [19],-12.5% and -9.7% and 2.35%
same,max response,[1]; [20],-12.8% and -10.2% and 7.7%
Cc1cc2cc3c(C)cc(=O)oc3c(C)c2o1,"activity change, negative = inhibition",[1]; at 25.7 µM (top of the series),-0.305% (inactive)
same,max response,[1]; [19],-4.86%
same,max response,[1]; [20],-6.06%
CCOc1cc(CC(=O)N[C@@H](CC(C)C)c2ccccc2N2CCCCC2)ccc1C(=O)O,"activity change, negative = inhibition",[1]; at 25.7 µM (top of the series),0.216% (inactive)
same,max response,[1]; [19],-5.3%
same,max response,[1]; [20],-9.52%
CCN(CCO)CCCC(C)Nc1ccnc2cc(Cl)ccc12 (configuration not stated),"activity change, negative = inhibition",[1]; at 57.5 µM (top of the series),5.88% (inactive)
same,max response,[1]; [19],13.5%
same,max response,[1]; [20],23.6%
C[C@@H](N)C1CCC(C(=O)Nc2ccncc2)CC1 (some centres not stated),"activity change, negative = inhibition",[1]; at 57.5 µM (top of the series),2.12% (inactive)
same,max response,[1]; [19],-4.26%
same,max response,[1]; [20],-0.634%
same,Potency,[2],inactive
same,Potency,[3],inactive
same,outcome,[4],inactive
same,Potency,[5],inactive
same,Potency,[6],inactive
same,Potency,[7],inactive
same,Potency,[8],inactive
same,Potency,[9],inactive
same,Potency,[10],inactive
same,outcome,[11],inactive
same,Potency,[12],inactive
same,Potency,[13],inactive
same,Potency,[14],inactive
same,Potency,[15],inactive
same,Potency,[16],inactive
same,Potency,[17],inactive
Cc1ccc(S(=O)(=O)NC(=O)NN2CC3CCCC3C2)cc1 (configuration not stated),"activity change, negative = inhibition",[1]; at 57.5 µM (top of the series),1.76% (inactive) and 2.62% (inactive)
same,max response,[1]; [19],7.98% and 20.6%
same,max response,[1]; [20],13.4% and 23.5%
O=c1oc2cc(O)ccc2s1,"activity change, negative = inhibition",[1]; at 57.5 µM (top of the series),5.97% (inactive)
same,max response,[1]; [19],14.5%
same,max response,[1]; [20],23.2%
Cc1c(OCC(F)(F)F)ccnc1CS(=O)c1nc2ccccc2[nH]1 (configuration not stated),"activity change, negative = inhibition",[1]; at 25.7 µM (top of the series),-2.59% (inactive)
same,"activity change, negative = inhibition",[1]; at 57.5 µM (top of the series),0.201% (inactive)
same,max response,[1]; [19],-16.9% and 6.05%
same,max response,[1]; [20],-17.5% and 9.62%
same,Potency,[2],inactive
same,Potency,[3],inactive
same,outcome,[4],inactive
same,Potency,[9],inactive
same,Potency,[12],inactive
same,Potency,[13],inactive
same,Potency,[14],inactive
same,Potency,[15],inactive
same,Potency,[16],inactive
same,Potency,[17],inactive
O=C(c1ccccc1)c1ccc2n1CCC2C(=O)O (configuration not stated),"activity change, negative = inhibition",[1]; at 57.5 µM (top of the series),6.17% (inactive)
same,max response,[1]; [19],4.19%
same,max response,[1]; [20],13.3%
same,Potency,[2],inactive
same,Potency,[3],inactive
same,outcome,[4],inactive
same,Potency,[5],inactive
same,Potency,[6],inactive
same,Potency,[7],inactive
same,Potency,[8],inactive
same,Potency,[9],inactive
same,Potency,[18],inactive
same,Potency,[10],inactive
same,Potency,[12],inactive
same,Potency,[13],inactive
same,Potency,[15],inactive
same,Potency,[16],inactive
same,Potency,[17],inactive
